This is a sample that favours compounds with a hit; in the whole collection about 1.8% have one here.
HEK293 tox: cytotoxicity counter-screen for GLP-1 receptor inverse agonists; Potency, µM (titrated, usually from 38.3 µM), actives largely listed as inhibitors; AID 624418; HEK293 cAMP-luciferase reporter cells, luminescence, 24 h; actives 0.13% (n = 410,000);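 also: loss of luciferase light is scored as toxicity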
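To flag toxic compounds, the library was rerun on cells for 24 hr at 37 deg C and 5% CO2. Viability-linked luminescence was captured 12 min after adding luciferase detection reagent.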
KAT2A inh: GCN5L2 (KAT2A) acetyltransferase inhibition. Potency, µM (titrated, usually from 58.9 µM), usual class: inhibitors. actives 0.21% (n = 390,000). Q92830. GCN5L2 HAT assay, ThioGlo1 CoA-SH fluorescence
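ThioGlo1-coupled HAT assay: 20nM GCN5L2, 70uM acetyl-CoA, 75uM H3(1-25) peptide, pH 7.5. Fluorescence read at 340/540nm at start and after 20 min at room temperature.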
RGS4 inhibitor: inhibitors of human regulator of G protein signaling 4; P49798; Transcreener GDP fluorescence polarization, RGS4-accelerated GTP hydrolysis; Potency, µM (highest dose often 114 µM), most hits filed as inhibitors; actives 0.039% (n = 390,000); AID 504845; also: nearly all actives have a fitted effect of over 75% in size
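MLSMR compounds (23 nl, pin-transferred) preincubated 10 min at room temperature with a 500nM (2x) first reagent, then RGS4 at 900nM (2x) plus Transcreener GDP mix added; fluorescence polarization (620/688 nm) read before and after 90 min at 30 °C.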
GLP1R inv ag: inverse agonists of human GLP-1 receptor. actives 1.6% (n = 410,000). Potency, µM (titrated, usually from 38.3 µM), usual class: inhibitors. HEK293 GLP-1R CRE-luciferase, luminescence, 24 h; GLP-1R form is constitutively active. P43220; also: nearly all actives have a fitted effect of over 55% in size
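HEK293 cells stably co-expressing constitutively active GLP-1R and a cAMP-responsive luciferase reporter were seeded in DMEM with 10% Nu serum, given compounds after 12 h, and incubated 24 h at 37 deg C. Luminescence was then read.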
GLP1R ag: activates the human GLP-1 receptor. P43220. HEK293 GLP-1R CRE-luciferase, luminescence, 4-6 h; cells express a hypersensitive GLP-1R form. Potency, µM (highest dose often 45.6 µM), usual class: activators. actives 0.007% (n = 380,000). AID 624172
PTHR1 agonist: agonists of human PTHR1 parathyroid hormone receptor. Q03431. HEK293 GP2 PTHR1 cells, GloSensor cAMP luminescence, 1 h. Potency, µM (highest dose often 115 µM), actives largely listed as activators. actives 0.075% (n = 410,000); also: nearly all actives have a fitted effect of over 55% in size
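HEK-293-derived GP2 cells expressing PTHR1 and a GloSensor cAMP reporter, 3,000/well, plated overnight, given luciferin plus IBMX (each 0.5 mM as added) for 1 h at 37 °C, then compound for 1 h at 37 °C. Luminescence was read after 15 min at room temperature.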
Hits are given with their value; [ ] = dose if it differs, or a comment. Calls follow the shape of the dose curve; as a rule, active = well fitted curve in the direction sought with a large enough effect; inconclusive = small, poorly fitted or top-dose-only effect, or another doubt; inactive = no such curve, though single readings can be large; an effect the other way counts as inactive or inconclusive.

How did C/C(CCc1oc2ccc(Br)cc2c1-c1ccc(C)o1)=N/O do in these assays?
HEK293 tox: inactive; KAT2A inh: inactive; RGS4 inhibitor: inconclusive; GLP1R inv ag: 10µM; GLP1R ag: inactive; PTHR1 agonist: inactive

How did COc1ccc(OC)c(S(=O)(=O)Nc2cc(OC)c(Cl)cc2OC)c1 do in these assays?
HEK293 tox: inactive; RGS4 inhibitor: inactive; GLP1R inv ag: inactive; GLP1R ag: inactive; PTHR1 agonist: inactive

How did c1nc(NCc2ccc3c(c2)OCO3)c2[nH]cnc2n1 do in these assays?
RGS4 inhibitor: inactive

How did CC(C)(C)c1ccc(OCCNCc2ccccc2)cc1 do in these assays?
HEK293 tox: inconclusive; KAT2A inh: inactive; RGS4 inhibitor: inactive; GLP1R inv ag: inconclusive; GLP1R ag: inactive; PTHR1 agonist: inactive

How did Cc1cc(=O)[nH]c2sc(C(=O)N3c4ccccc4CC3C)c(N)c12 (stereo not given) do in these assays?
HEK293 tox: inactive; KAT2A inh: inactive; RGS4 inhibitor: inactive; GLP1R inv ag: inactive; GLP1R ag: inactive; PTHR1 agonist: inactive

What do the screens show for `COc1cccc(NC(=O)Nc2nc(SC(C)(C)C)ns2)c1`?
HEK293 tox: inconclusive; KAT2A inh: inactive; RGS4 inhibitor: inactive; GLP1R inv ag: 5.6µM; GLP1R ag: inactive; PTHR1 agonist: inactive

How did O=c1[nH]c(=S)[nH]c2c1C(c1ccc(Br)cc1)c1c([nH]c(=S)[nH]c1=O)O2 do in these assays?
HEK293 tox: inactive; KAT2A inh: 14.1µM; RGS4 inhibitor: inconclusive; GLP1R inv ag: inactive; GLP1R ag: inactive; PTHR1 agonist: inactive

What do the screens show for `COc1ccc(S(=O)(=O)n2ccc(C(C)Oc3ccc(-c4ccccc4)c(F)c3)n2)cc1` (stereo not given)?
HEK293 tox: inactive; KAT2A inh: inactive; RGS4 inhibitor: inactive; GLP1R inv ag: 8.9µM; GLP1R ag: inactive; PTHR1 agonist: inactive

How did O=C(CSc1nccn1Cc1ccccc1)Nc1ccccc1 do in these assays?
HEK293 tox: inactive; KAT2A inh: inactive; RGS4 inhibitor: inactive; GLP1R inv ag: inactive; GLP1R ag: inactive; PTHR1 agonist: inactive

Results for CCCNC(=O)C1(C)CCN(Cc2ccc(OC)c3ccccc23)C1 (stereo not given) ?
HEK293 tox: inactive; GLP1R inv ag: inconclusive; GLP1R ag: inactive; PTHR1 agonist: inactive

Results for CC(C)(C)SCCNC(=O)/C=C/c1ccc(F)cc1 ?
HEK293 tox: inactive; KAT2A inh: inactive; RGS4 inhibitor: inactive; GLP1R inv ag: inactive; GLP1R ag: inactive; PTHR1 agonist: inactive

How did CCOc1ccc(NC(=O)CN(C)S(=O)(=O)c2ccc3[nH]c4c(c3c2)CCCC4)cc1 do in these assays?
HEK293 tox: inactive; KAT2A inh: inactive; RGS4 inhibitor: inactive; GLP1R inv ag: 11.2µM; PTHR1 agonist: inactive

Results for Cc1cccc(NC(=O)CN2C(=O)NC3(CCCC3)C2=O)n1 ?
HEK293 tox: inactive; KAT2A inh: inactive; RGS4 inhibitor: inactive; GLP1R inv ag: inactive; GLP1R ag: inactive; PTHR1 agonist: inactive

Results for O=C(CNc1cccc2ccccc12)N/N=C/c1ccc(OC(=O)/C=C/c2ccco2)cc1 ?
HEK293 tox: inactive; KAT2A inh: inactive; RGS4 inhibitor: inactive; GLP1R inv ag: 8.91µM; GLP1R ag: inactive; PTHR1 agonist: inactive

Results for Fc1ccc(CSc2nc3ccccc3[nH]2)c2ccccc12 ?
HEK293 tox: inactive; KAT2A inh: inactive; RGS4 inhibitor: inactive[11.4 µM]; GLP1R inv ag: 10µM; GLP1R ag: inactive; PTHR1 agonist: inactive

How did NCCNC[C@@H]1COC2(CCCCCCCCCCC2)O1 do in these assays?
HEK293 tox: inactive; KAT2A inh: inactive; RGS4 inhibitor: inactive; GLP1R inv ag: 5µM; GLP1R ag: inactive; PTHR1 agonist: inactive

What do the screens show for `CCCC(=O)C1=C(O)C(C(=O)OC)C(C)(C)CC1=Nc1cccc2ccccc12` (stereo not given)?
HEK293 tox: inactive; KAT2A inh: inactive; RGS4 inhibitor: inactive; GLP1R inv ag: 7.9µM; GLP1R ag: inactive; PTHR1 agonist: inactive

What do the screens show for `COc1ccc(C(CNC(=O)c2cccc(NS(=O)(=O)c3ccc(C)c(F)c3)c2)N(C)C)cc1` (stereo not given)?
HEK293 tox: inactive; KAT2A inh: inactive; RGS4 inhibitor: inactive; GLP1R inv ag: 11µM; GLP1R ag: inactive; PTHR1 agonist: inactive

What do the screens show for `O=C1[C@H]2[C@@H](c3ccc(F)cc3)N3C(=O)N(c4cccc(Cl)c4)C(=O)[C@@]3(Cc3ccc(Cl)cc3)[C@H]2C(=O)N1C1CCCCC1`?
HEK293 tox: inactive; KAT2A inh: inconclusive; RGS4 inhibitor: inactive; GLP1R inv ag: inconclusive; GLP1R ag: inactive; PTHR1 agonist: inactive

How did CCCC1NC(=O)c2cc3ccccc3cc2-n2c1nc1ccc(F)cc1c2=O (stereo not given) do in these assays?
HEK293 tox: inactive; GLP1R inv ag: inactive; GLP1R ag: inactive; PTHR1 agonist: inactive

How did CC1CCCCN1C(=O)CSc1nc2ccccc2nc1Cc1ccc(Cl)cc1 (stereo not given) do in these assays?
HEK293 tox: inactive; KAT2A inh: inactive; RGS4 inhibitor: inactive; GLP1R inv ag: 5.01µM; PTHR1 agonist: inactive

Results for N#C/C(=C\c1c[nH]c2ccccc12)C(=O)NCC1CCCO1 (stereo not given) ?
HEK293 tox: inactive; KAT2A inh: inactive; RGS4 inhibitor: inactive; GLP1R inv ag: inactive; GLP1R ag: inactive; PTHR1 agonist: inactive

How did COc1ccc(OCCNC(=O)c2cccc(Oc3ccc(C(F)(F)F)cc3[N+](=O)[O-])c2)cc1 do in these assays?
HEK293 tox: inconclusive; KAT2A inh: inactive; RGS4 inhibitor: inactive; GLP1R inv ag: 4.5µM; GLP1R ag: inactive; PTHR1 agonist: inactive

What do the screens show for `CC(C)n1c(NCc2cc(Cl)ccc2O)nc2ccccc21`?
HEK293 tox: inactive; KAT2A inh: inactive; RGS4 inhibitor: inactive; GLP1R inv ag: 10µM; GLP1R ag: inactive; PTHR1 agonist: inactive

How did CC(=O)N1CCCC(C)(C(=O)Nc2cccc(OC(C)C)c2)C1 (stereo not given) do in these assays?
HEK293 tox: inactive; GLP1R inv ag: inactive; GLP1R ag: inactive; PTHR1 agonist: inactive

Results for O=C(NCCn1cc(SCc2ccc(F)cc2)c2ccccc21)c1ccccc1F ?
HEK293 tox: inactive; KAT2A inh: inactive; RGS4 inhibitor: inactive; GLP1R inv ag: 7.9µM; GLP1R ag: inactive; PTHR1 agonist: inactive

How did Cc1cc(N/N=C/c2ccc(Cl)cc2)nc(NCc2ccccc2)n1 do in these assays?
HEK293 tox: inactive; KAT2A inh: inactive; RGS4 inhibitor: inactive; GLP1R inv ag: 4.47µM; GLP1R ag: inactive; PTHR1 agonist: inactive

How did CCN1C/C(=C/c2ccc(OC)c(O)c2)C(=O)/C(=C/c2ccc(OC)c(O)c2)C1 do in these assays?
HEK293 tox: inconclusive; KAT2A inh: inactive; RGS4 inhibitor: inactive; GLP1R inv ag: inconclusive; GLP1R ag: inactive; PTHR1 agonist: inactive

Compound activity (PubChem BioAssay)
